Data from ChEMBL document CHEMBL4513146, “CO-ADD screening of Karazin Kharkiv National University (Ukraine) compounds”.
Potency and affinity values are given separately.

system: Klebsiella pneumoniae; details: Concentration 32 ug.mL-1;; ASSAY_TEST Inhibition of Bacterial Growth; detection method Absorption (OD600); MEDIA CAMHB; plate type 384well; NBS; CORNING #3640; time 18 hr

Question: `COc1cccc(CNC(=O)Cn2nc3c4cc(-c5cc(C)ccc5C)nn4ccn3c2=O)c1OC` was tested. Which Inhibition did it give?
Answer: 6.77%

Question: Which Inhibition does the source give for `Cc1ccc(Cl)cc1NC(=O)Cn1c(=O)c2nnc(C(C)C)n2c2ccccc21` here?
Answer: 5.77%

Question: How did the Inhibition turn out when `COc1cccc(Oc2nccn3c(=O)n(CC(=O)NC4CCCCC4)nc23)c1` was run?
Answer: 9.68%

Question: `NC(=O)C1CCN(C(=O)CCc2nnc3c(N4CCCCC4)nc4ccccc4n23)CC1` was tested. Which Inhibition did it give?
Answer: 15.2%

Question: `COc1ccc(N(Cc2cccc(C)c2)S(=O)(=O)c2ccc3nnc(C)n3c2)cc1` was tested. Which Inhibition did it give?
Answer: 7.11%

Question: How did the Inhibition turn out when `Cc1c(Cl)cccc1NC(=O)Cn1nc2c3c4c(sc3ncn2c1=O)CCCCC4` was run?
Answer: 9.28%

Question: How did the Inhibition turn out when `CCOc1ccc(-n2ccn3c(SCC(=O)c4ccc(OC)c(OC)c4)nnc3c2=O)cc1` was run?
Answer: 7.92%

Question: `COc1ccc(C)cc1NC(=O)Cn1nc2c(N3CCSCC3)nc3ccccc3n2c1=O` was tested. Which Inhibition did it give?
Answer: 14.66%

Question: Which Inhibition does the source give for `Cc1cc2nn(CC(=O)Nc3cc(F)ccc3F)c(=O)n2c(Nc2ccc(F)c(C)c2)n1` here?
Answer: 12.97%

Question: Which Inhibition does the source give for `COc1ccccc1-n1ccn2c(SCc3cccc(Cl)c3)nnc2c1=O` here?
Answer: 1.3%

Question: How did the Inhibition turn out when `Cc1c(Cl)cccc1-n1ccn2c(=S)[nH]nc2c1=O` was run?
Answer: 8.12%

Question: For `COc1ccc(NC(=O)Cn2nc3nc(N4CCOCC4)ccn3c2=O)cc1F`, which Inhibition is on record?
Answer: 8.85%

Question: With `COc1ccc(C(=O)CSc2nnc3c(=O)n(-c4ccc(F)cc4)ccn23)cc1OC` as the compound, how does the Inhibition read?
Answer: 11.15%

Question: With `COc1cccc(-n2ccn3c(SCC(=O)c4ccc(C)cc4)nnc3c2=O)c1` as the compound, how does the Inhibition read?
Answer: 10.94%

Question: `O=c1n(Cc2cccc(C(F)(F)F)c2)nc2c(S(=O)(=O)N3CCCCC3)cccn12` was tested. Which Inhibition did it give?
Answer: 6.48%

Question: `CCOC(=O)c1ccccc1NC(=O)CSc1nnc2ccc(C(=O)Nc3cccc(F)c3)cn12` was tested. Which Inhibition did it give?
Answer: 3.32%

Question: `COc1ccc(NC(=O)c2ccc3nn(CC(=O)Nc4ccc(C(C)C)cc4)c(=O)n3c2)cc1` was tested. Which Inhibition did it give?
Answer: 5.27%

Question: Which Inhibition does the source give for `CC(C)CCn1c(=O)c2sccc2n2c(=O)n(CC(N)=O)nc12` here?
Answer: 10.09%

Question: How did the Inhibition turn out when `COc1ccccc1NC(=O)Cn1nc2c3cc(-c4ccc(Cl)cc4)nn3ccn2c1=O` was run?
Answer: 7.17%

Question: With `O=C(Cn1nc2c(SC3CCCCC3)nccn2c1=O)Nc1ccccc1Br` as the compound, how does the Inhibition read?
Answer: 3.34%

Question: With `O=C(Cn1nc2c3cc(-c4ccc(F)cc4)nn3ccn2c1=O)NCc1ccccc1Cl` as the compound, how does the Inhibition read?
Answer: 7.72%

Question: How did the Inhibition turn out when `O=C(CSc1nnc2c(=O)n(-c3ccccc3)ccn12)Nc1cccc(F)c1` was run?
Answer: 2%

Question: How did the Inhibition turn out when `CCCCN(C)c1ccc2nnc(CCc3nc(-c4cccc(Br)c4)no3)n2n1` was run?
Answer: 13.86%

Question: With `Cc1ccc(-c2cc3c4nnc(CCC(=O)NCc5ccc(F)c(Cl)c5)n4ccn3n2)cc1C` as the compound, how does the Inhibition read?
Answer: 10.99%

Question: For `Cc1nnc2ccc(S(=O)(=O)N(Cc3ccccc3F)c3ccc(Cl)cc3)cn12`, which Inhibition is on record?
Answer: -3.84%

Question: For `Cc1cc(C)c(C(=O)CSc2nnc3c(=O)n(-c4ccc(F)cc4)ccn23)cc1C`, which Inhibition is on record?
Answer: 7.49%

Question: `COc1cc(NC(=O)Cn2nc3c(Oc4ccccc4)nccn3c2=O)cc(OC)c1OC` was tested. Which Inhibition did it give?
Answer: 10.24%

Question: How did the Inhibition turn out when `COc1cccc(-n2ccn3c(SCc4c(F)cccc4Cl)nnc3c2=O)c1` was run?
Answer: 6.32%

Question: `COc1ccccc1-n1ccn2c(SCC(=O)Nc3ccc(F)cc3F)nnc2c1=O` was tested. Which Inhibition did it give?
Answer: 8.27%

Question: `CCCCc1ccc(NC(=O)Cn2nc3c(SC4CCCCC4)nccn3c2=O)cc1` was tested. Which Inhibition did it give?
Answer: 1.99%

Question: For `O=c1c2nnc(SCc3ccccc3Cl)n2ccn1-c1ccc(F)cc1`, which Inhibition is on record?
Answer: 8%

Question: With `O=c1c2nnc(SCc3ccccc3)n2ccn1-c1ccc(Br)cc1` as the compound, how does the Inhibition read?
Answer: 7.85%

Question: How did the Inhibition turn out when `CCOc1ccc(C(=O)CSc2nnc3c(=O)n(-c4ccc(Br)cc4)ccn23)cc1` was run?
Answer: 15.85%

Question: Which Inhibition does the source give for `Cc1ccc(Oc2nccn3c(=O)n(CC(=O)Nc4ccc(Br)cc4F)nc23)cc1` here?
Answer: 2.41%

Question: How did the Inhibition turn out when `O=C(Cn1nc2ccc(SCc3ccc(Cl)cc3)nn2c1=O)Nc1ccccc1C(F)(F)F` was run?
Answer: 7.36%

Question: With `Cc1nnc2ccc(S(=O)(=O)N(Cc3ccccc3)c3cccc(F)c3)cn12` as the compound, how does the Inhibition read?
Answer: 4.18%

Question: For `CCOC(=O)c1ccc(NC(=O)Cn2nc3ccc(SCc4ccc(Cl)cc4)nn3c2=O)cc1`, which Inhibition is on record?
Answer: 5.68%

Question: `CCC(C)NC(=O)c1ccc2c(=O)n(C3CC3)c3nn(CC(=O)NC(C)C)c(=O)n3c2c1` (stereo not drawn) was tested. Which Inhibition did it give?
Answer: 17.09%

Question: Which Inhibition does the source give for `COc1cccc(CN(c2ccc(F)c(F)c2)S(=O)(=O)c2ccc3nnc(C)n3c2)c1` here?
Answer: 7.43%

system: Candida albicans; details: Concentration 32 ug.mL-1; ASSAY_TEST Inhibition of Fungal Growth; detection method Absorption (OD530)

Question: For `COc1cccc(CNC(=O)Cn2nc3c4cc(-c5cc(C)ccc5C)nn4ccn3c2=O)c1OC`, which Inhibition is on record?
Answer: -1.47%

Question: For `Cc1ccc(Cl)cc1NC(=O)Cn1c(=O)c2nnc(C(C)C)n2c2ccccc21`, which Inhibition is on record?
Answer: 3.52%

Question: `COc1cccc(Oc2nccn3c(=O)n(CC(=O)NC4CCCCC4)nc23)c1` was tested. Which Inhibition did it give?
Answer: -1.29%

Question: `NC(=O)C1CCN(C(=O)CCc2nnc3c(N4CCCCC4)nc4ccccc4n23)CC1` was tested. Which Inhibition did it give?
Answer: 1.8%

Question: For `COc1ccc(N(Cc2cccc(C)c2)S(=O)(=O)c2ccc3nnc(C)n3c2)cc1`, which Inhibition is on record?
Answer: 0.04%

Question: How did the Inhibition turn out when `Cc1c(Cl)cccc1NC(=O)Cn1nc2c3c4c(sc3ncn2c1=O)CCCCC4` was run?
Answer: 4.44%

Question: How did the Inhibition turn out when `CCOc1ccc(-n2ccn3c(SCC(=O)c4ccc(OC)c(OC)c4)nnc3c2=O)cc1` was run?
Answer: 3.75%

Question: With `COc1ccc(C)cc1NC(=O)Cn1nc2c(N3CCSCC3)nc3ccccc3n2c1=O` as the compound, how does the Inhibition read?
Answer: -2.66%

Question: For `Cc1cc2nn(CC(=O)Nc3cc(F)ccc3F)c(=O)n2c(Nc2ccc(F)c(C)c2)n1`, which Inhibition is on record?
Answer: 1.83%

Question: `COc1ccccc1-n1ccn2c(SCc3cccc(Cl)c3)nnc2c1=O` was tested. Which Inhibition did it give?
Answer: 1.65%

Question: For `Cc1c(Cl)cccc1-n1ccn2c(=S)[nH]nc2c1=O`, which Inhibition is on record?
Answer: 2.5%

Question: How did the Inhibition turn out when `COc1ccc(NC(=O)Cn2nc3nc(N4CCOCC4)ccn3c2=O)cc1F` was run?
Answer: 5.37%

Question: For `COc1ccc(C(=O)CSc2nnc3c(=O)n(-c4ccc(F)cc4)ccn23)cc1OC`, which Inhibition is on record?
Answer: 4.19%

Question: How did the Inhibition turn out when `COc1cccc(-n2ccn3c(SCC(=O)c4ccc(C)cc4)nnc3c2=O)c1` was run?
Answer: 3.43%

Question: How did the Inhibition turn out when `O=c1n(Cc2cccc(C(F)(F)F)c2)nc2c(S(=O)(=O)N3CCCCC3)cccn12` was run?
Answer: 1.28%

Question: For `CCOC(=O)c1ccccc1NC(=O)CSc1nnc2ccc(C(=O)Nc3cccc(F)c3)cn12`, which Inhibition is on record?
Answer: 0.61%

Question: Which Inhibition does the source give for `COc1ccc(NC(=O)c2ccc3nn(CC(=O)Nc4ccc(C(C)C)cc4)c(=O)n3c2)cc1` here?
Answer: 10.58%

Question: `CC(C)CCn1c(=O)c2sccc2n2c(=O)n(CC(N)=O)nc12` was tested. Which Inhibition did it give?
Answer: -1.13%

Question: Which Inhibition does the source give for `COc1ccccc1NC(=O)Cn1nc2c3cc(-c4ccc(Cl)cc4)nn3ccn2c1=O` here?
Answer: 8.08%

Question: For `O=C(Cn1nc2c(SC3CCCCC3)nccn2c1=O)Nc1ccccc1Br`, which Inhibition is on record?
Answer: 3.41%

Question: Which Inhibition does the source give for `O=C(Cn1nc2c3cc(-c4ccc(F)cc4)nn3ccn2c1=O)NCc1ccccc1Cl` here?
Answer: 20.13%

Question: How did the Inhibition turn out when `O=C(CSc1nnc2c(=O)n(-c3ccccc3)ccn12)Nc1cccc(F)c1` was run?
Answer: 7.33%

Question: For `CCCCN(C)c1ccc2nnc(CCc3nc(-c4cccc(Br)c4)no3)n2n1`, which Inhibition is on record?
Answer: 15.05%

Question: For `Cc1ccc(-c2cc3c4nnc(CCC(=O)NCc5ccc(F)c(Cl)c5)n4ccn3n2)cc1C`, which Inhibition is on record?
Answer: 2.11%

Question: For `Cc1nnc2ccc(S(=O)(=O)N(Cc3ccccc3F)c3ccc(Cl)cc3)cn12`, which Inhibition is on record?
Answer: 0.4%

Question: How did the Inhibition turn out when `Cc1cc(C)c(C(=O)CSc2nnc3c(=O)n(-c4ccc(F)cc4)ccn23)cc1C` was run?
Answer: 4.64%

Question: How did the Inhibition turn out when `COc1cc(NC(=O)Cn2nc3c(Oc4ccccc4)nccn3c2=O)cc(OC)c1OC` was run?
Answer: 3.29%

Question: How did the Inhibition turn out when `COc1cccc(-n2ccn3c(SCc4c(F)cccc4Cl)nnc3c2=O)c1` was run?
Answer: 2.64%

Question: For `COc1ccccc1-n1ccn2c(SCC(=O)Nc3ccc(F)cc3F)nnc2c1=O`, which Inhibition is on record?
Answer: 0.36%

Question: With `CCCCc1ccc(NC(=O)Cn2nc3c(SC4CCCCC4)nccn3c2=O)cc1` as the compound, how does the Inhibition read?
Answer: 20.8%

Question: With `O=c1c2nnc(SCc3ccccc3Cl)n2ccn1-c1ccc(F)cc1` as the compound, how does the Inhibition read?
Answer: 2.71%

Question: `O=c1c2nnc(SCc3ccccc3)n2ccn1-c1ccc(Br)cc1` was tested. Which Inhibition did it give?
Answer: 5.19%

Question: Which Inhibition does the source give for `CCOc1ccc(C(=O)CSc2nnc3c(=O)n(-c4ccc(Br)cc4)ccn23)cc1` here?
Answer: 8.18%

Question: Which Inhibition does the source give for `Cc1ccc(Oc2nccn3c(=O)n(CC(=O)Nc4ccc(Br)cc4F)nc23)cc1` here?
Answer: 2.18%

Question: Which Inhibition does the source give for `O=C(Cn1nc2ccc(SCc3ccc(Cl)cc3)nn2c1=O)Nc1ccccc1C(F)(F)F` here?
Answer: 1.76%

Question: With `Cc1nnc2ccc(S(=O)(=O)N(Cc3ccccc3)c3cccc(F)c3)cn12` as the compound, how does the Inhibition read?
Answer: 2.53%

Question: With `CCOC(=O)c1ccc(NC(=O)Cn2nc3ccc(SCc4ccc(Cl)cc4)nn3c2=O)cc1` as the compound, how does the Inhibition read?
Answer: 34.69%

Question: `CCC(C)NC(=O)c1ccc2c(=O)n(C3CC3)c3nn(CC(=O)NC(C)C)c(=O)n3c2c1` (stereo not drawn) was tested. Which Inhibition did it give?
Answer: -1.34%

Question: `COc1cccc(CN(c2ccc(F)c(F)c2)S(=O)(=O)c2ccc3nnc(C)n3c2)c1` was tested. Which Inhibition did it give?
Answer: 1.78%
